Laboratory results as given in PubChem BioAssay AID1159580 (chemical genetic matrix, 2015).
“And” between values parts separate entries of the source, which are not always exact repeats. Equal values may be shown once. Screen size: about 5,500 compounds; about 2,000 (36%) were called active. Another 18% or so got no clear call; they are omitted. No stated cut-off is given here; in the data, active means normalized growth mostly below about 0.91 (no sharp cut-off); inconclusive means no clear call, values can overlap the other calls; inactive means mostly above about 0.92. This is one part of the list.

Assay: chemical genetic growth profiling, strain panel (AID 1159580);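 further: tested at 20 µM; growth read once vehicle control cultures reached saturation at 30 °C; 1 = growth at the plate median or of vehicle wells; lower values mean less growth of the strain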
Conditions: S. cerevisiae deletion strains, growth OD

Measured: normalized growth

COC(=O)c1cc(=O)c(O)c2c(O)c(O)ccc2c1
active: locus YCL029C, strain bik1, active compounds read low 0.713 | locus YDL035C, strain GPR1, active compounds read low 0.512 | locus YDL074C, strain BRE1, active compounds read low 0.743 | locus YDL101C, strain DUN1, active compounds read low 0.778 | locus YDL185W, strain tfp1, active compounds read low 0.631 | locus YDL192W, strain arf1, active compounds read low 0.772 | locus YDR101C, strain arx1, active compounds read low 0.842 | locus YDR137W, strain rgp1, active compounds read low 0.821 | locus YDR150W, strain NUM1, active compounds read low 0.852 | locus YDR162C, strain NBP2, active compounds read low 0.275 | locus YDR318W, strain mcm21, active compounds read low 0.856 | locus YDR502C, strain sam2, active compounds read low 0.891 | locus YER155C, strain BEM2, active compounds read low 0.922 | locus YER167W, strain BCK2, active compounds read low 0.862 | locus YGL078C, strain dbp3, active compounds read low 0.732 | locus YGL086W, strain mad1, active compounds read low 0.71 | locus YGL248W, strain PDE1, active compounds read low 0.73 | locus YGR078C, strain PAC10, active compounds read low 0.713 | locus YGR135W, strain pre9, active compounds read low 0.795 | locus YGR229C, strain SMI1, active compounds read low 0.151 | locus YHR030C, strain SLT2, active compounds read low 0.604 and 0.636 | locus YHR079C, strain IRE1 (second series), active compounds read low 0.874 | locus YHR079C, strain IRE1, active compounds read low 0.81 | locus YHR129C, strain ARP1, active compounds read low 0.681 | locus YHR200W, strain rpn10, active compounds read low 0.878 | locus YIL066C, strain RNR3, active compounds read low 0.552 | locus YIL073C, strain SPO22, active compounds read low 0.416 | locus YIL125W, strain kgd1, active compounds read low 0.812 | locus YJL095W, strain BCK1, active compounds read low 0.59 and 0.624 | locus YJL168C, strain set2, active compounds read low 0.924 | locus YJL187C, strain SWE1 (second series), active compounds read low 0.627 | locus YJR043C, strain POL32, active compounds read low 0.709 | locus YJR066W, strain TOR1, active compounds read low 0.556 | locus YKL009W, strain mrt4, active compounds read low 0.773 | locus YKL068W, active compounds read low 0.808 | locus YKL085W, strain MDH1 (second series), active compounds read low 0.793 | locus YKL085W, strain MDH1, active compounds read low 0.793 | locus YKL190W, strain CNB1, active compounds read low 0.593 | locus YKR001C, strain vps1, active compounds read low 0.764 | locus YLR039C, strain RIC1, active compounds read low 0.354 | locus YLR058C, strain SHM2, active compounds read low 0.696 | locus YLR113W, strain HOG1, active compounds read low 0.795 | locus YLR262C, strain YPT6 (second series), active compounds read low 0.847 | locus YLR268W, strain sec22, active compounds read low 0.707 | locus YLR342W, strain FKS1 (second series), active compounds read low 0.569 | locus YLR371W, strain rom2, active compounds read low 0.781 | locus YLR418C, strain cdc73, active compounds read low 0.629 | locus YML016C, strain PPZ1, active compounds read low 0.771 | locus YML032C, strain rad52, active compounds read low 0.73 | locus YMR058W, strain fet3, active compounds read low 0.89 | locus YMR223W, strain ubp8, active compounds read low 0.818 | locus YMR263W, strain SAP30, active compounds read low 0.882 | locus YMR307W, strain GAS1, active compounds read low 0.477 | locus YNL067W, strain RPL9B, active compounds read low 0.745 | locus YNL153C, strain GIM3, active compounds read low 0.841 | locus YNL183C, strain NPR1, active compounds read low 0.643 | locus YNL233W, strain BNI4, active compounds read low 0.678 | locus YNL250W, strain rad50, active compounds read low 0.62 | locus YNL271C, strain bni1, active compounds read low 0.731 | locus YNL298W, strain CLA4, active compounds read low 0.725 | locus YNL322C, strain KRE1, active compounds read low 0.638 | locus YNR052C, strain pop2, active compounds read low 0.7 | locus YOL006C, strain TOP1, active compounds read low 0.326 | locus YOL147C, strain pex11, active compounds read low 0.91 | locus YOR061W, strain CKA2, active compounds read low 0.664 | locus YOR069W, strain VPS5, active compounds read low 0.796 | locus YOR136W, strain idh2, active compounds read low 0.869 | locus YOR144C, strain elg1, active compounds read low 0.822 | locus YOR184W, strain ser1, active compounds read low 0.801 | locus YOR231W, strain MKK1, active compounds read low 0.672 | locus YPL256C, strain CLN2, active compounds read low 0.787 | locus YPR141C, strain kar3, active compounds read low 0.777 | locus YPR163C, strain tif3, active compounds read low 0.832 | locus YPR167C, strain met16, active compounds read low 0.802 | strain wtn01, active compounds read low 0.785
inactive: locus YAL021C, strain ccr4, active compounds read low 1 | locus YAL026C, strain drs2, active compounds read low 0.968 | locus YAL030W, strain snc1, active compounds read low 0.991 | locus YBL061C, strain skt5, active compounds read low 0.988 | locus YBR009C, strain hhf1, active compounds read low 0.985 | locus YBR021W, strain FUR4, active compounds read low 1.07 | locus YBR023C, strain chs3, active compounds read low 0.995 | locus YBR171W, strain sec66, active compounds read low 0.976 | locus YBR229C, strain ROT2, active compounds read low 0.976 | locus YBR231C, strain swc5, active compounds read low 0.976 | locus YBR279W, strain paf1, active compounds read low 1 | locus YCL011C, strain gbp2, active compounds read low 1 | locus YCL016C, strain dcc1, active compounds read low 0.989 | locus YCL061C, strain MRC1, active compounds read low 0.987 | locus YCL069W, strain vba3, active compounds read low 1 | locus YCR088W, strain abp1, active compounds read low 0.997 | locus YDL005C, strain med2, active compounds read low 1.01 | locus YDL040C, strain nat1, active compounds read low 0.986 | locus YDR001C, strain nth1, active compounds read low 0.999 | locus YDR069C, strain doa4, active compounds read low 0.955 | locus YDR159W, strain sac3, active compounds read low 0.947 | locus YDR195W, strain ref2 0.934 | locus YDR297W, strain sur2, active compounds read low 0.987 | locus YDR334W, strain swr1, active compounds read low 0.983 | locus YDR335W, strain msn5, active compounds read low 0.994 | locus YDR388W, active compounds read low 0.954 | locus YDR392W, strain spt3, active compounds read low 0.99 | locus YEL003W, strain gim4, active compounds read low 0.996 | locus YEL037C, strain rad23, active compounds read low 0.997 | locus YEL061C, strain CIN8 (second series), active compounds read low 0.994 | locus YER015W, strain faa2, active compounds read low 0.985 | locus YER016W, strain bim1, active compounds read low 0.973 | locus YER110C, active compounds read low 0.988 | locus YER111C, strain swi4, active compounds read low 0.976 | locus YER155C, strain BEM2 (second series), active compounds read low 0.977 | locus YFR010W, strain ubp6, active compounds read low 0.958 | locus YGL167C, strain pmr1, active compounds read low 0.98 | locus YGL173C, strain kem1, active compounds read low 0.984 | locus YGL227W, strain vid30, active compounds read low 0.988 | locus YGL240W, strain doc1, active compounds read low 1.01 | locus YGL253W, strain hxk2, active compounds read low 0.998 | locus YGR252W, strain gcn5, active compounds read low 0.948 | locus YHR013C, strain ard1, active compounds read low 1.04 | locus YHR027C, strain rpn1, active compounds read low 0.991 | locus YHR094C, strain hxt1, active compounds read low 0.968 | locus YHR142W, strain chs7, active compounds read low 1.02 | locus YIR030C, strain dcg1, active compounds read low 0.932 | locus YJL092W, strain hpr5, active compounds read low 0.991 | locus YJL095W, strain BCK1 (second series), active compounds read low 0.99 | locus YJL115W, strain asf1, active compounds read low 0.99 | locus YJL129C, strain trk1, active compounds read low 0.997 | locus YJL134W, strain LCB3, active compounds read low 0.958 | locus YJL154C, strain vps35, active compounds read low 1.02 | locus YJL164C, strain tpk1, active compounds read low 0.995 | locus YJL166W, strain qcr8, active compounds read low 0.999 | locus YJL187C, strain SWE1, active compounds read low 0.992 | locus YKL160W, strain elf1, active compounds read low 1.01 | locus YKR026C, strain gcn3, active compounds read low 0.961 | locus YKR091W, strain srl3, active compounds read low 0.994 | locus YLL001W, strain dnm1, active compounds read low 0.99 | locus YLL026W, active compounds read low 0.994 | locus YLL041C, strain sdh2, active compounds read low 0.999 | locus YLR027C, strain aat2, active compounds read low 0.996 | locus YLR102C, strain apc9, active compounds read low 0.966 | locus YLR221C, strain rsa3, active compounds read low 0.97 | locus YLR258W, strain gsy2, active compounds read low 0.996 | locus YLR320W, strain mms22, active compounds read low 0.984 | locus YLR342W, strain FKS1, active compounds read low 0.978 | locus YLR357W, strain rsc2, active compounds read low 0.925 | locus YLR370C, strain arc18, active compounds read low 0.999 | locus YLR384C, strain iki3, active compounds read low 0.995 | locus YML120C, strain ndi1, active compounds read low 0.997 | locus YML124C, strain tub3, active compounds read low 0.952 | locus YMR078C, strain ctf18, active compounds read low 0.943 | locus YMR125W, strain sto1, active compounds read low 0.989 | locus YMR129W, active compounds read low 0.988 | locus YMR205C, strain PFK2, active compounds read low 0.987 | locus YMR231W, strain pep5, active compounds read low 0.995 | locus YNL071W, strain lat1, active compounds read low 1.02 | locus YNL209W, strain ssb2, active compounds read low 0.99 | locus YNL248C, strain rpa49, active compounds read low 0.99 | locus YNL307C, strain MCK1, active compounds read low 0.953 | locus YNL322C, strain KRE1 (second series), active compounds read low 0.967 | locus YNR049C, strain mso1, active compounds read low 0.998 | locus YOL012C, strain htz1 0.795 | locus YOR001W, strain rrp6, active compounds read low 0.985 | locus YOR070C, strain gyp1, active compounds read low 0.995 | locus YOR080W, strain dia2, active compounds read low 0.983 | locus YOR083W, strain WHI5, active compounds read low 1 | locus YOR106W, strain vam3, active compounds read low 0.966 | locus YOR265W, strain rbl2, active compounds read low 0.994 | locus YOR270C, strain vph1, active compounds read low 1.04 | locus YOR290C, strain snf2, active compounds read low 0.94 | locus YOR316C, strain cot1, active compounds read low 0.952 | locus YPL051W, strain arl3, active compounds read low 0.982 | locus YPL078C, strain atp4, active compounds read low 1.02 | locus YPL106C, strain sse1, active compounds read low 0.965 | locus YPL240C, strain hsp82, active compounds read low 0.978 | locus YPL241C, strain CIN2, active compounds read low 0.943 | locus YPR119W, strain clb2, active compounds read low 0.94
